# Reference: paper PMC5540273 (PLoS ONE, 2017)
# Where “and” joins values, the source holds several entries; their conditions need not be identical. Equal values may be shown once. Read-outs that look alike come from different tables or passages of the source.
# Columns and labels:
# MYO3B = conditions: concentration: 1 μM, replicates: in singlicate, n = 1
# NDR1 = tested on: T1, NDR1; conditions: concentration: 1 μM, replicates: in singlicate, n = 1
# T1 construct: gene STK38
# NDR2 = conditions: concentration: 1 μM, replicates: in singlicate, n = 1
# NEK10 = conditions: concentration: 1 μM, replicates: in singlicate, n = 1
# NEK11 = conditions: concentration: 1 μM, replicates: in singlicate; n = 1
# NEK1 = conditions: concentration: 1 μM, replicates: in singlicate, n = 1
# NEK2 = conditions: concentration: 1 μM, replicates: in singlicate, n = 1
# NEK3 = conditions: concentration: 1 μM, replicates: in singlicate, n = 1
# NEK4 = conditions: concentration: 1 μM, replicates: in singlicate, n = 1
# NEK5 = conditions: concentration: 1 μM, replicates: in singlicate, n = 1
# NEK6 = conditions: concentration: 1 μM, replicates: in singlicate, n = 1
# NEK7 = conditions: concentration: 1 μM, replicates: in singlicate; n = 1
# NEK9 = conditions: concentration: 1 μM, replicates: in singlicate, n = 1
# NIK = tested on: T2, NIK; conditions: concentration: 1 μM, replicates: in singlicate, n = 1
# T2 construct: gene MAP3K14
# NIM1 = tested on: T3, NIM1; conditions: concentration: 1 μM, replicates: in singlicate, n = 1
# T3 construct: gene MGC42105
# NLK = conditions: concentration: 1 μM, replicates: in singlicate, n = 1
# OSR1 = tested on: T4, OSR1; conditions: concentration: 1 μM, replicates: in singlicate, n = 1
# T4 construct: gene OXSR1
# PAK1 = conditions: concentration: 1 μM, replicates: in singlicate, n = 1
# PAK2 = conditions: concentration: 1 μM, replicates: in singlicate, n = 1
# PAK3 = conditions: concentration: 1 μM, replicates: in singlicate, n = 1
# 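Also: KINOMEscan kinase panel screen.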
compound,measurement,setting,value
Cl.Oc1cccc(Nc2ccnc3cc(-c4ccncc4)ccc23)c1 [GW494601],%Inh,MYO3B,0%
same,%Inh,NDR1,24%
same,%Inh,NDR2,37%
same,%Inh,NEK10,0%
same,%Inh,NEK11,49%
same,%Inh,NEK1,0%
same,%Inh,NEK2,0%
same,%Inh,NEK3,1%
same,%Inh,NEK4,0%
same,%Inh,NEK5,0%
same,%Inh,NEK6,0%
same,%Inh,NEK7,0%
same,%Inh,NEK9,0%
same,%Inh,NIK,30%
same,%Inh,NIM1,0%
same,%Inh,NLK,66%
same,%Inh,OSR1,0%
same,%Inh,PAK1,0%
same,%Inh,PAK2,0%
same,%Inh,PAK3,33%
CCn1cnc2c(N)ncnc21 [GW345098],%Inh,MYO3B,0%
same,%Inh,NDR1,15%
same,%Inh,NDR2,8%
same,%Inh,NEK10,39%
same,%Inh,NEK11,0%
same,%Inh,NEK1,0%
same,%Inh,NEK2,13%
same,%Inh,NEK3,3%
same,%Inh,NEK4,12%
same,%Inh,NEK5,10%
same,%Inh,NEK6,29%
same,%Inh,NEK7,14%
same,%Inh,NEK9,0%
same,%Inh,NIK,6%
same,%Inh,NIM1,0%
same,%Inh,NLK,37%
same,%Inh,OSR1,0%
same,%Inh,PAK1,9%
same,%Inh,PAK2,0%
same,%Inh,PAK3,58%
Cc1cccc(-c2nc(Nc3ccc4ncsc4c3)c3ccccc3n2)n1 [GW867588],%Inh,MYO3B,16%
same,%Inh,NDR1,14%
same,%Inh,NDR2,4%
same,%Inh,NEK10,5%
same,%Inh,NEK11,0%
same,%Inh,NEK1,0%
same,%Inh,NEK2,0%
same,%Inh,NEK3,0%
same,%Inh,NEK4,0%
same,%Inh,NEK5,0%
same,%Inh,NEK6,8%
same,%Inh,NEK7,0%
same,%Inh,NEK9,0%
same,%Inh,NIK,0%
same,%Inh,NIM1,17%
same,%Inh,NLK,14%
same,%Inh,OSR1,0%
same,%Inh,PAK1,0%
same,%Inh,PAK2,45%
same,%Inh,PAK3,19%
NCC(NC(=O)c1cc(-c2cn[nH]c2)c(-c2ccnc3[nH]ccc23)s1)c1ccccc1.O=C(O)C(F)(F)F.O=C(O)C(F)(F)F (centres unmarked) [GSK1325775],%Inh,MYO3B,0%
same,%Inh,NDR1,65%
same,%Inh,NDR2,70%
same,%Inh,NEK10,50%
same,%Inh,NEK11,15%
same,%Inh,NEK1,72%
same,%Inh,NEK2,43%
same,%Inh,NEK3,7%
same,%Inh,NEK4,0%
same,%Inh,NEK5,57%
same,%Inh,NEK6,0%
same,%Inh,NEK7,0%
same,%Inh,NEK9,10%
same,%Inh,NIK,28%
same,%Inh,NIM1,38%
same,%Inh,NLK,0%
same,%Inh,OSR1,4%
same,%Inh,PAK1,19%
same,%Inh,PAK2,32%
same,%Inh,PAK3,39%
CCCCCc1nc2c(N)ncnc2n1CCCCC [SKF-97255],%Inh,MYO3B,10%
same,%Inh,NDR1,31%
same,%Inh,NDR2,7%
same,%Inh,NEK10,16%
same,%Inh,NEK11,0%
same,%Inh,NEK1,18%
same,%Inh,NEK2,0%
same,%Inh,NEK3,28%
same,%Inh,NEK4,0%
same,%Inh,NEK5,0%
same,%Inh,NEK6,2%
same,%Inh,NEK7,0%
same,%Inh,NEK9,0%
same,%Inh,NIK,0%
same,%Inh,NIM1,27%
same,%Inh,NLK,0%
same,%Inh,OSR1,0%
same,%Inh,PAK1,12%
same,%Inh,PAK2,67%
same,%Inh,PAK3,4%
CC(C)(CN)c1nc(-c2ccc(Cl)c(O)c2)c(-c2ccncc2)[nH]1.O=C(O)C(F)(F)F [SB-477794],%Inh,MYO3B; 1 µM,0% and 47%
same,%Inh,NDR1; 1 µM,40% and 49%
same,%Inh,NDR2; 1 µM,63% and 52%
same,%Inh,NEK10; 1 µM,19% and 24%
same,%Inh,NEK11,0%
same,%Inh,NEK1; 1 µM,0% and 100%
same,%Inh,NEK2; 1 µM,12% and 0%
same,%Inh,NEK3; 1 µM,26% and 0%
same,%Inh,NEK4; 1 µM,21% and 10%
same,%Inh,NEK5; 1 µM,13% and 3%
same,%Inh,NEK6; 1 µM,0% and 2%
same,%Inh,NEK7,0%
same,%Inh,NEK9; 1 µM,0% and 11%
same,%Inh,NIK; 1 µM,0% and 3%
same,%Inh,NIM1; 1 µM,4% and 0%
same,%Inh,NLK; 1 µM,98.1% and 98.4%
same,%Inh,OSR1; 1 µM,4% and 0%
same,%Inh,PAK1; 1 µM,23% and 11%
same,%Inh,PAK2; 1 µM,1% and 0%
same,%Inh,PAK3; 1 µM,35% and 39%
Cc1c2ccc(N(C)c3ccnc(Nc4cccc(S(N)(=O)=O)c4)n3)cc2nn1Cc1ccccc1.Cl.Cl [GW787226],%Inh,MYO3B,41%
same,%Inh,NDR1,51%
same,%Inh,NDR2,1%
same,%Inh,NEK10,0%
same,%Inh,NEK11,0%
same,%Inh,NEK1,32%
same,%Inh,NEK2,0%
same,%Inh,NEK3,22%
same,%Inh,NEK4,6%
same,%Inh,NEK5,0%
same,%Inh,NEK6,0%
same,%Inh,NEK7,0%
same,%Inh,NEK9,0%
same,%Inh,NIK,0%
same,%Inh,NIM1,0%
same,%Inh,NLK,5%
same,%Inh,OSR1,0%
same,%Inh,PAK1,32%
same,%Inh,PAK2,49%
same,%Inh,PAK3,28%
O=C(NCCNc1ccnc(Nc2ccc(F)cc2)n1)Nc1ccccc1F [GSK1379880],%Inh,MYO3B,0%
same,%Inh,NDR1,0%
same,%Inh,NDR2,0%
same,%Inh,NEK10,12%
same,%Inh,NEK11,0%
same,%Inh,NEK1,0%
same,%Inh,NEK2,0%
same,%Inh,NEK3,11%
same,%Inh,NEK4,15%
same,%Inh,NEK5,0%
same,%Inh,NEK6,0%
same,%Inh,NEK7,0%
same,%Inh,NEK9,11%
same,%Inh,NIK,9%
same,%Inh,NIM1,14%
same,%Inh,NLK,28%
same,%Inh,OSR1,20%
same,%Inh,PAK1,2%
same,%Inh,PAK2,0%
same,%Inh,PAK3,0%
CN(C1=C(c2ccccc2)C(=O)NC1=O)c1ccccc1 [SB-334860],%Inh,MYO3B,0%
same,%Inh,NDR1,26%
same,%Inh,NDR2,24%
same,%Inh,NEK10,15%
same,%Inh,NEK11,0%
same,%Inh,NEK1,8%
same,%Inh,NEK2,0%
same,%Inh,NEK3,9%
same,%Inh,NEK4,0%
same,%Inh,NEK5,23%
same,%Inh,NEK6,15%
same,%Inh,NEK7,0%
same,%Inh,NEK9,17%
same,%Inh,NIK,0%
same,%Inh,NIM1,34%
same,%Inh,NLK,35%
same,%Inh,OSR1,4%
same,%Inh,PAK1,0%
same,%Inh,PAK2,0%
same,%Inh,PAK3,0%
Cc1cccc(Cn2ccn3c(=O)cc(N4CCOCC4)nc23)c1 [GSK2297542],%Inh,MYO3B,0%
same,%Inh,NDR1,33%
same,%Inh,NDR2,0%
same,%Inh,NEK10,14%
same,%Inh,NEK11,6%
same,%Inh,NEK1,12%
same,%Inh,NEK2,15%
same,%Inh,NEK3,15%
same,%Inh,NEK4,16%
same,%Inh,NEK5,19%
same,%Inh,NEK6,2%
same,%Inh,NEK7,0%
same,%Inh,NEK9,15%
same,%Inh,NIK,0%
same,%Inh,NIM1,8%
same,%Inh,NLK,15%
same,%Inh,OSR1,19%
same,%Inh,PAK1,18%
same,%Inh,PAK2,25%
same,%Inh,PAK3,3%
